Compound activity: PubChem BioAssay, National Center for Advancing Translational Sciences (NCATS)
SARS PLpro yeast = qHTS of Yeast-based Assay for SARS-CoV PLP | Potency, µM (doses to about 32.9 µM), without a hit: at the top dose activity, positive = growth rescue, usual class: activators | S. cerevisiae expressing SARS-CoV PLpro, growth rescue | hit rate 0.19% among 330,000 | AID 485353, 2010; calls by dose curve; also: potency is read from the fitted curve at half-maximal effect; 0% is about no effect; nearly all actives have a fitted effect of over 55% in size
Pf growth 48h = Primary qHTS for delayed death inhibitors of the malarial parasite plastid, 48 hour incubation | AID 504832, 2011 | P. falciparum luciferase growth in erythrocytes, 48 h | Potency, µM (series often up to 28.7 µM), for the others: at the top dose activity change, negative = inhibition, hits mostly inhibitors | hit rate 5.9% among 310,000; also: potency is read from the fitted curve at half-maximal effect; % is scaled to controls: 0 for no effect and ±100 for the full control effect
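Firefly luciferase activity from engineered P. falciparum reports growth; inhibitors lower the luminescent signal. Cultures contained 2% hematocrit erythrocytes at 0.1% final parasitemia.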
HCV inhibitor = qHTS Assay for Inhibitors of Hepatitis C Virus (HCV); Huh7.5.1 HCVcc-Cre infection, luciferase reporter, 44 h; hit rate 3.4% among 340,000; Potency, µM (highest dose often 41.8 µM), for the others: top-dose activity change, negative = inhibition, most hits filed as inhibitors; AID 651820, 2012; also: potency is read from the fitted curve at half-maximal effect; % is scaled to controls: 0 for no effect and ±100 for the full control effect
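Cells seeded at 1,000/well and cultured 4 h, then compounds added followed by HCVcc-Cre virus (~0.5 moi). After 44 h further culture, luciferase substrate was added, plates held 15 min at room temperature, and luminescence read for 15 sec.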
Sm TGR block = qHTS Assay for the Inhibitors of Schistosoma Mansoni Peroxiredoxins | Potency, µM (doses to about 114 µM), inactives show at the top dose activity change, negative = inhibition, usual class: inhibitors | purified TGR, DTNB reduction, TNB absorbance 405 nm | hit rate 3% among 360,000; also: potency is read from the fitted curve at half-maximal effect; % is scaled to controls: 0 for no effect and ±100 for the full control effect; nearly all actives have a fitted effect of over 60% in size
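First, TGR (20 nM dispensed) and NADPH were mixed with compound. Second, a 15 min room-temperature incubation followed. Third, further NADPH and then DTNB were added to start the reaction. Finally, TNB absorbance was monitored kinetically.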
HCMV inh = qHTS Assay for inhibitors of the human cytomegalovirus (HCMV); HFF cells, HCMV-luciferase reporter, 72 h; stronger effect = lower value; activity change, negative = inhibition, % at 57.5 µM; hit rate 4.5% among 410,000; AID 1259415, 2018; in the data active = activity change below about -60%; inconclusive = no clear call, values can overlap the other calls; inactive = above about -39%; also: % is scaled to controls: 0 for no effect and ±100 for the full control effect
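Luciferase read-out from HCMV-luciferase-infected HFFs (MOI 1 PFU/cell) 72 h post infection at 37C; compounds added after 16 h cell attachment; activity normalized between buffer-only basal and Salinomycin (10uM) inhibitor controls.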
Pf growth 96h = Primary qHTS for delayed death inhibitors of the malarial parasite plastid, 96 hour incubation; P. falciparum luciferase reporter growth, 96 h; Potency, µM (series often up to 28.7 µM), for the others: at the highest dose activity change, negative = inhibition, actives largely listed as inhibitors; hit rate 6.9% among 320,000; AID 504834, 2011; also: potency is read from the fitted curve at half-maximal effect; % is scaled to controls: 0 for no effect and ±100 for the full control effect
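Delayed-death screen, second-generation endpoint: infected erythrocytes, 2% hematocrit, 0.05% parasitemia final; 96 hours at 37 C, 5% CO2; luciferase detection reagent; luminescence decrease equals reduced growth.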
* marks the source's active call; other numbers are inactive results; ? = inconclusive; nt = no result given; + = active, no number; [ ] = remark or other dose. Sampled rows, rich in hits. Any-hit rate of the full collection: about 15%. Unless noted, calls follow the shape of the dose curve; as a rule, active = well fitted curve in the direction sought with a large enough effect; inconclusive = small, poorly fitted or top-dose-only effect, or another doubt; inactive = no such curve, though single readings can be large; an effect the other way counts as inactive or inconclusive.

SMILES	SARS PLpro yeast	Pf growth 48h	HCV inhibitor	Sm TGR block	HCMV inh	Pf growth 96h
CCCCNCCOCCOc1ccc(Cl)cc1Br	-17%	?	?	-8%	-23	0%
COc1ccc(N(C(=O)c2cnccn2)C(C(=O)NCc2ccccc2)c2ccc(O)cc2)cc1 (configuration not stated)	-1%	53%	12%	28µM*	-19	19%
COc1cc(CN2CCc3ccccc3C2)ccc1O	0%	3%	?	20µM*	-100*	7%
O=C(O[C@H]1CC[C@@]23CCCN2C(=O)CCC[C@H]3[C@H]1Cc1ccccc1)N1CCCC1	nt	nt	nt	nt	-16	nt
CN(C)[C@@H]1C(=O)C(C(N)=O)=C(O)[C@]2(O)C(=O)C3=C(O)c4c(O)ccc(Cl)c4[C@](C)(O)[C@H]3C[C@@H]12	nt	-15%[12.8 µM]	nt	nt	nt	?
CNc1cc(C(=O)Nc2cccc(OCc3ccccc3)c2)ncn1	nt	nt	nt	nt	48	nt
COc1ccc(N(C)C(=O)c2cc3c(s2)-c2ccccc2S(=O)(=O)C3)cc1	0%	2.9µM*	?	3%	-12	?
CCCCOC(=O)c1ccc(N/C(=N\S(=O)(=O)c2ccccc2)c2ccccc2)cc1	8%	5%	1%	9%	64	?
CCN(CC)CCC/C(=N\O)C(O)(c1ccccc1)c1ccccc1	0%	?	6%	5%	-37	31%
COc1ccc(Nc2ncnc3scc(-c4ccc(OC)cc4)c23)cc1	5%	-17%	6.3µM*	1%	?	9.3µM*
COc1ccccc1C(CNC(=O)c1ccc(-c2ccccc2Cl)o1)N1CCCC1 (configuration not stated)	9%	15µM*	?	-1%	-35	10µM*
Cc1ccc(-c2cc(C(=O)NCCCN3CCCC3)c3ccccc3n2)cc1C	0%	5.2µM*	22µM*	0%	-23	?
O=C(COC(=O)COc1ccc(Br)cc1)NC1CCS(=O)(=O)C1 (configuration not stated)	nt	nt	nt	nt	-7	nt
CN(C)c1ccc(C(CNC(=O)c2ccco2)N2CCCC2)cc1 (configuration not stated)	-1%	31%	17%	-22%	-2	14%
COc1ccc(CN2CCNC(=O)C2CC(=O)NCCN2CCCCC2=O)c(F)c1 (configuration not stated)	13%	31%	-3%	?	10	2%
C=CCNc1cc(F)ccc1S(=O)(=O)NCC=C	20%	nt	-5%	nt	6	nt
CC1CC(C)CN(CCCNS(=O)(=O)c2ccc3c(c2)oc(=O)n3C)C1 (configuration not stated)	-1%	-2%	?	4%	2	10µM*
CC(=O)Nc1ccc(Nc2cc(C)nc3c(-c4ccccc4)cnn23)cc1	-93%	1%	?	0%	-92*	0%
Nc1nc2ccccc2n1/N=C/c1ccc([N+](=O)[O-])s1	-53%	?	3.5µM*	-26%	?	1.5µM*
CCCC[C@@H](CNC)NC[C@H](Cc1ccc(O)cc1)NCCc1ccc(OCC)cc1	-6%	2.6µM*	?	0%	-85*	0.93µM*
CC(C)(C)c1ccc(CC(=O)N2CCC2(C)C(=O)NS(=O)(=O)c2ccccc2Cl)cc1 (configuration not stated)	nt	nt	nt	nt	-17	nt
CC1OC(OC2C(O)CC(OC3C(O)CC(OC4CCC5(C)C(CCC6C5CCC5(C)C(C7=CC(=O)OC7)CCC65O)C4)OC3C)OC2C)CC(O)C1O (configuration not stated)	nt	15µM*	nt	nt	nt	4.8µM*
CN1CC(C(=O)O)Cc2c1ccc1ccccc21 (configuration not stated)	-1%	?	15%	20µM*	24	40%
C=CCN1C(=O)C2(NNc3ccccc3O2)c2ccccc21 (configuration not stated)	-13%	nt	3%	6%	33	12µM*
Cc1c(OCC(=O)NCCCN2CCCC2=O)ccc2c3c(c(=O)oc12)CCCC3	3%	?	7%	-23%	+	19µM*
SMILES	SARS PLpro yeast	Pf growth 48h	HCV inhibitor	Sm TGR block	HCMV inh	Pf growth 96h
O=C(c1n[nH]c2ccccc12)N1CCOCC1	-1%	9%	5%	-8%	-14	15µM*
COc1ccc(CCC(=O)N2CCN(C(=O)c3ccccc3)CC2)cc1	2%	-1%	10%	?	-8	-10%
CCn1c(COc2ccccc2)nnc1SCC(=O)CC(=O)Nc1ccccc1OC	3%	13µM*	-6%	27%	13	7.4µM*
CCc1nn(CC(=O)NCc2ccc(OC)cc2OC)c(=O)c2cc3c(OC)cccc3n12	nt	nt	nt	1%	-2	nt
O=C(CCCOc1ccccc1)Nc1nc2ccccc2[nH]1	3%	278%	-7%	5%	25	223%
CC(C)CC(=O)Nc1ccc(Oc2ccc(NC(=O)CC(C)C)cc2)cc1	?	20%	-4%	-3%	3	?
c1ccc(Oc2nc3ccccc3n3cccc23)cc1	7%	-4%	10µM*	-11%	-10	-23%
COc1ccc(NC(=O)c2ccco2)cc1NC(=O)c1ccco1	-4%	76%	-22%	-20%	16	-9%
